Rows were chosen to be rich in hits. Some 21% of all compounds tested hit in one or more screens of this group.
CHX counter: counter-screen hit for Shiga toxin inhibitors, cycloheximide; cell reporter, cycloheximide protein synthesis inhibition counterscreen; max response, %; 12% of 300,000 active; AID 2314; in the data active means max response mostly above about 13%, no sharp cut-off; inactive means mostly below about 14%; further: read at 38.3 µM for the half of the compounds with a filed dose
NS1 function inh: blocks influenza NS1 protein function; Potency, µM (highest dose often 46.1 µM); 0.4% of 270,000 active; calls by dose curve; further: actives are rising curves; nearly all actives have a fitted effect of over 50% in size
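Read-out: OD600 growth recovery of NS1-expressing budding yeast. Cells grown overnight at 30C in -URA glucose medium, washed, resuspended and diluted 1:100 in 2% galactose assay medium, pH 6.0. Same strain lacking NS1 served as positive control.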
Shiga toxin inh: inhibitors of Shiga toxin in Vero cells | inhibition, % at 38.7 µM | Vero cells, Shiga toxin protein synthesis inhibition reporter | AID 2315 | 9.2% of 290,000 active; in the data active means inhibition mostly above about 28%, no sharp cut-off; inactive means mostly below about 43%
Pf growth 48h: P. falciparum growth inhibition at 48 hours (one generation) | P. falciparum luciferase growth in erythrocytes, 48 h | Potency, µM (series often up to 28.7 µM), most hits filed as inhibitors | 5.9% of 310,000 active
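Parasite viability was followed by luminescence of a genomically integrated firefly luciferase. Cultures held 0.1% parasitemia at 2% hematocrit (final), incubated under 5% CO2 at 37 C.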
Pf growth 96h: P. falciparum growth inhibition at 96 hours; 6.9% of 320,000 active; Potency, µM (doses to about 28.7 µM), actives largely listed as inhibitors; P. falciparum luciferase reporter growth, 96 h
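Infected RBCs, 2% Hct / 0.05% parasitemia final; luciferase-reporter P. falciparum; cpd 96 h, 37 C, 5% CO2; luciferase detection reagent; luminescence.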
Hits are given with their value; 0 = inactive; ? = inconclusive; - = not tested or not shown; [ ] = remark or other dose. Unless noted, the call rests on the fitted dose curve; in most records, active means well fitted inhibition curve with a large enough effect; inconclusive means small, poorly fitted or top-dose-only effect, or another doubt; inactive means no such curve, though single readings can be large or run the other way.

SMILES	CHX counter	NS1 function inh	Shiga toxin inh	Pf growth 48h	Pf growth 96h
Cc1ccc(C(=O)NCCc2nnc3ccc(N4CCCC4)nn23)cc1	0	0	0	0	0
Cc1nn(-c2ccccc2)c2sc(C(=O)NC3CC3)cc12	52	?	81	?	0
CC(C)OP(=O)(c1ccc(N(C)C)cc1)C(O)c1ccccc1 (configuration not stated)	0	0	0	0	-
OC(CNCc1ccc(F)cc1)(c1ccc(F)cc1)c1ccc(F)cc1	0	0	0	?	13µM
CCOc1ncccc1C(=O)Nc1cccc(S(=O)(=O)N2CCCCC2)c1	-	-	-	?	7.38µM
CC(C)(C)c1ccc(C(=O)NCC(=O)OCC(=O)Nc2ccccc2[N+](=O)[O-])cc1	40.6	0	44.8	0	0
CCCN(CCC)C(=O)CC(c1ccccc1)c1ccco1 (configuration not stated)	0	0	0	12µM	?
CN1C(=O)C(=O)/C(=C(/O)c2ccc(Br)cc2)C1c1ccc(Cl)cc1 (configuration not stated)	0	0	-	0	0
CC(C)C(=O)OCC(=O)Nc1ccc(N=Nc2ccccc2)cc1	31	0	46	0	0
CC1(C)N=C(N)N=C(N)N1c1cccc(CN)c1	0	0	0	0.83µM	0.93µM
O=C(CN1C(=O)c2ccc([N+](=O)[O-])cc2C1=O)NCC1CCCO1 (configuration not stated)	-	-	-	0	?
CC1=Nc2ccccc2/C1=C/c1sc(=O)n(CC(=O)N2CCCC2)c1O	0	0	0	0	0
N#Cc1ccsc1NC(=O)c1cccc(-n2cnnn2)c1	10	0	0	0	0
CC(=O)c1sc(N)c(C(=O)OC(C)C)c1C	19.0	0	0	0	0
O=C(Nc1ncccc1O)c1ccc(OCC2CCCO2)cc1 (configuration not stated)	35.2	0	51.7	0	?
COc1ccccc1OCCOCCOc1ccc(C)cc1Br	0	0	0	0	?
CC(OC(=O)c1ccc2c(c1)OCCO2)C(=O)NC1CCCCC1C (configuration not stated)	-	-	-	0	0
CC1=NN(C(=O)CCc2ccccc2)C(O)(c2ccncc2)C1 (configuration not stated)	0	-	0	0	0
COCCn1nnnc1C(c1cccs1)N1CCN(c2ccccc2)CC1 (configuration not stated)	0	0	0	0	?
CC(C)(C)NC(=O)NC(=O)CN1C(=O)NC(C)(c2ccccc2)C1=O (configuration not stated)	0	0	0	0	0
CC(C)(C)NC(=O)C(c1ccncc1)N(C(=O)C1CSC(=O)C1)c1ccccc1 (configuration not stated)	0	0	0	0	0
Cc1cc(C)nc(SCc2ccc(C(=O)N/N=C/C3CCCCC3)cc2)n1	0	0	0	0	0
CCc1cccc(OCC(=O)Nc2ccc(S(=O)(=O)N3CCCC3)cc2)c1	0	0	0	?	?
CCOc1ccc2oc(C(=O)NC(C)(C)CC)c(C)c2c1	48	-	67	0	0
O=C(Nc1ccncc1)c1sc2ccccc2c1Cl	26	-	72	0	?
SMILES	CHX counter	NS1 function inh	Shiga toxin inh	Pf growth 48h	Pf growth 96h
O=C(Nc1ccc(F)cc1F)Nc1ccc(F)cc1F	30	0	86	0	0
C/C(=N/NC(=O)c1cc(-c2ccc(Cl)s2)[nH]n1)c1ccco1	0	0	0	0	?
CN1CCN(NC(=O)CSc2ccc(Cl)cc2Cl)CC1	0	-	0	?	0
Cc1ccc(Nc2nc(Cl)c(C=O)s2)cc1Cl	23.5	-	0	0	0
COc1ccc(CCC(=O)Nc2nc(C)c(C(=O)N(C)C)s2)cc1	0	0	0	7.4µM	?
BrC(/C=C\c1ccccc1)=N/Nc1nc(N2CCOCC2)nc(N2CCOCC2)n1	0	0	0	?	?
CCn1nnnc1SCC(=O)Nc1ccc(OC)cc1	0	0	34	0	15µM
COc1ccc(N(CCOc2ccccc2)S(=O)(=O)c2ccccc2)cc1	-	-	-	?	0
Cc1cc(-c2ccc([N+](=O)[O-])cc2)nc2ccccc12	46.4	-	62.4	0	0
Cc1coc2cc3oc(=O)c(CCC(=O)NCCCN4CCOCC4)c(C)c3cc12	0	0	0	0	0

Source: PubChem (National Center for Advancing Translational Sciences (NCATS))
